Assay results from PubChem BioAssay (NCATS).
Results filed as inconclusive are left out. Activity calls are given as the source filed them. Calls come from the whole dose curve; as a rule, active = well fitted cell-killing curve with a large enough effect; inconclusive = small, poorly fitted or top-dose-only effect; inactive = flat fitted curve, though single readings scatter.

assay: Cell Viability - LYMP1-002 - Assay at 16 hr (AID 948); settings: LYMP1-002 lymphoblastoid cell viability; series mostly up to 92.2 µM; activity change, negative = cytotoxicity: at the top concentration;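 for activity change, negative = cytotoxicity: 0% = DMSO alone and full effect = 92 µM tetraoctylammonium bromide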
Excerpt: NIH Chemical Genomics Center [NCGC]
NIH Molecular Libraries Screening Centers Network [MLSCN]
National Institutes of Environmental Health Sciences [NIEHS]
National Toxicology Program [NTP]
We have developed a 1536-well cell-based assay for quantitative high throughput screening (qHTS) against a number of cell lines to determine in vitro cytotoxicity of small molecules. This particular assay uses a human lymphoblastoid cell line (LYMP1-002) purchased from Coriell Institute for Medical Research.
NCGC Assay Protocol Summary:
The CellTiter-Glo luminescent cell viability assay (Promega) is a homogeneous method to measure the number of viable cells in culture. The end point readout of this assay is based on quantitation of intracellular ATP, an indicator of metabolic activity, using the luciferase reaction. Luciferase catalyzes the oxidation of beetle Luciferin to oxyluciferin and light in the presence of ATP. The luminescent signal is proportional to amount of ATP present.
Using the CellTiter-Glo luminescent cell viability assay, the amount of cellular ATP was measured in the lymphoblastoid cell line with complete culture medium following compound treatment for 16 hours. The assay was performed in opaque white Kalypsys 1536-well plates. In the screen, tetraoctylammonium bromide was used as positive control. Library compounds were measured for their ability to cause acute toxicity in the cell line, as reflected by a decrease in intracellular ATP levels, in a concentration-dependent manner. […] AC50 values were determined from concentration-response data modeled with the standard Hill equation.
qHTS protocol for CellTiter Glo lymphoblastoid cellular assay
[Step] [Parameter] [Value] [Description]
1. Reagent; 5 uL; 2500 lymphoblastoid cells/well
2. Time; 5 hr; 37 C incubation
4. Controls; 23 nL; Tetraoctylammonium bromide 6.4pM to 92 uM
5. Time; 16 hr; 37 C incubation
6. Reagent; 5 uL; CellTiter Glo reagent
7. Time; 30 min; Room Temperature
8. Detection; Luminescence; Viewlux plate reader
Keywords: cell viability, cytotoxicity, lymphoblastoid cell line, luminescence, NTPHTS, NTPHTS_NCGC, NIEHS, DSSTox, MLSMR, MLSCN, NIH Roadmap, qHTS, NCGC
Potency is the fitted concentration of half-maximal effect.

Row | SMILES | activity change, negative = cytotoxicity | Potency
1 | O=c1ccc2ccccc2o1 | -4.12% (inactive) | –
2 | CC(=O)Oc1ccc(C(c2ccc(OC(C)=O)cc2)c2ccccn2)cc1 | -2.85% (inactive) | –
3 | Oc1c(Cl)cc(Cl)cc1Sc1cc(Cl)cc(Cl)c1O | -8.69% (inactive) | –
4 | C[C@]12CC[C@@H]3c4ccc(O)cc4CC[C@H]3[C@@H]1CC[C@@H]2O | -11.7% (inactive) | –
5 | COc1cccc2c1C(=O)c1c(O)c3c(c(O)c1C2=O)C[C@@](O)(C(C)=O)C[C@@H]3O[C@H]1C[C@H](N)[C@H](O)[C@H](C)O1 | – | 0.794 µM (active)
6 | Nc1ccc(C(=O)O)cc1 | -1.91% (inactive) | –
7 | CN(C)/N=N/c1nc[nH]c1C(N)=O | -5.48% (inactive) | –
8 | COC1=CC(=O)C[C@@H](C)[C@]12Oc1c(Cl)c(OC)cc(OC)c1C2=O | -17.5% (inactive) | –
9 | COc1cccc2c1C(=O)c1c(O)c3c(c(O)c1C2=O)C[C@@](O)(C(=O)CO)C[C@@H]3O[C@H]1C[C@H](N)[C@H](O)[C@H](C)O1 | – | 3.16 µM (active)
10 | Oc1ccc(O)cc1 | – | 31.6 µM (active)
11 | CCCCCCc1ccc(O)cc1O | -11.6% (inactive) | –
12 | CC(=O)O[C@]1(C(C)=O)CC[C@H]2[C@@H]3C[C@H](C)C4=CC(=O)CC[C@]4(C)[C@H]3CC[C@@]21C | -9.68% (inactive) | –
13 | O=C1OC(c2ccc(O)cc2)(c2ccc(O)cc2)c2ccccc21 | -6.64% (inactive) | –
14 | CC(C)(C)CC(C)(C)c1ccc(OCCOCC[N+](C)(C)Cc2ccccc2)cc1 | – | 50.1 µM (active)
15 | NC(=NCCCCCCN=C(N)/N=C(\N)Nc1ccc(Cl)cc1)/N=C(\N)Nc1ccc(Cl)cc1 | – | 50.1 µM (active)
16 | CC/C(=C(/CC)c1ccc(O)cc1)c1ccc(O)cc1 | -13.8% (inactive) | –
17 | O=C(O)CCCCC(=O)O | -1.32% (inactive) | –
18 | CC(O)C(=O)O (centres undefined) | -1.26% (inactive) | –
19 | C=CCc1ccc(O)c(OC)c1 | -0.384% (inactive) | –
